SMILES strings stand for the structures. Among all 340,000 compounds or so, about 8,500 (2.5%) were called active.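 How the source made its calls: active means melting temperature shift of at least 10% of the positive control shift, at one fixed dose; inactive means the rest.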 What follows is part of a selection rich in actives, with near analogues and random picks from the rest.

The assay concerns Glutamate receptor ionotropic, NMDA 3A (GRIN3A) ligand-binding domain. Kind of assay: binders of NR3A ligand-binding domain, primary screen, biophysical, differential scanning fluorimetry, uHTS (AID 1259313). To be noted: NR3A LBD differential scanning fluorimetry, at 25 µM, active compounds read high, 0% = protein alone, 100% = glycine-bound protein. (In general: Differential scanning fluorimetry follows unfolding on heating by fluorescence.)
Turning to `CCOc1cc(/C=C(/C#N)c2ccc(Cl)cc2)cc(Cl)c1OCC(=O)O`, the Tm shift relative to glycine control is -1.37% (inactive).

As for `CCOC(=O)N1CCN(C(=O)COc2ccc(Br)cc2)CC1`, the Tm shift relative to glycine control is 10.1% (active).

In the case of `CCCN(CCC)c1c([N+](=O)[O-])c(=O)oc2ccccc12`, the Tm shift relative to glycine control is -4.15% (inactive).

For the molecule `O=c1ccn(Cc2ccccc2Cl)cc1`, the Tm shift relative to glycine control is 0.42% (inactive).

Take `Cn1cccc1C(=O)OCC(=O)c1ccc(Br)s1`: the Tm shift relative to glycine control was 14% (active).

For `COc1ccc(NC(=O)c2cc(-c3cc(OC)c(OC)c(OC)c3)nc3ccccc23)c(OC)c1`, the Tm shift relative to glycine control is 1.42% (inactive).

As for `N#CCOc1ccc(C2=NO[C@@H]3[C@@H]4C[C@@H]([C@H]5C(=O)N(c6ccc7c(c6)OCO7)C(=O)[C@@H]45)[C@H]23)cc1`, the Tm shift relative to glycine control is -1.3% (inactive).

With `O=C(O)CC(Cc1ccccc1)C(=O)Nc1ccc([N+](=O)[O-])cc1` (stereo not drawn), the Tm shift relative to glycine control is -4.38% (inactive).

As for `CN(CCc1ccccn1)C1CCCN(S(=O)(=O)c2ccccc2Cl)C1` (stereo not drawn), the Tm shift relative to glycine control was -1.11% (inactive).

`Cc1nn(-c2ccccc2)c(C)c1/C=C/C(=O)OC(C)C(N)=O` (stereo not drawn): the Tm shift relative to glycine control was -7.09% (inactive).

As to `O=C(O)c1ccc([N+](=O)[O-])cc1Sc1ccsc1`, the Tm shift relative to glycine control is 1.67% (inactive).

Turning to `O=C(Nc1nnc(COc2ccccc2)s1)Nc1ccccc1F`, the Tm shift relative to glycine control was 1.33% (inactive).

As for `Cc1ccc(Nc2ccccc2N)cc1`, the Tm shift relative to glycine control is 0.92% (inactive).

With `Cc1c(C(=O)NNC(=O)c2ccncc2)oc2ccccc12`, the Tm shift relative to glycine control was 2.4% (inactive).

Regarding `CC(C)c1nnc(NC(=O)C2CC(=O)N(CCc3ccc(F)cc3)C2)s1` (stereo not drawn), the Tm shift relative to glycine control was -0.27% (inactive).

Consider `Cc1ccc(C(=O)/C=C/c2c(C)nn(-c3ccccc3)c2Cl)cc1`, for which the Tm shift relative to glycine control was -10.2% (inactive).

Take `CCc1cc(-c2nnc(SCC(=O)NC3CC3)n2C)cs1`: the Tm shift relative to glycine control was -0.41% (inactive).

As for `CCN(CC)CCCC(C)n1c2nc(=O)[nH]c(=O)c-2nc2cc(Cl)ccc21` (stereo not drawn), the Tm shift relative to glycine control was -386% (inactive).

With `O=C(c1ccco1)N1CCN=C1SCc1cccc(Cl)c1`, the Tm shift relative to glycine control was 0.08% (inactive).

Regarding `COC(=O)c1ccc(C2C3=C(Nc4nnnn42)c2ccccc2OC3)cc1` (stereo not drawn), the Tm shift relative to glycine control is -8.44% (inactive).

Turning to `CC(C)NS(=O)(=O)c1ccc(NC(=O)c2cccnc2)cc1`, the Tm shift relative to glycine control is 0.24% (inactive).

Regarding `O=C(N/N=C/c1cccc(OCc2ccccc2)c1)c1ccc(Br)o1`, the Tm shift relative to glycine control was -4.34% (inactive).

Take `CC(=O)Nc1ccc(NC(=O)c2ccc3c(c2)C(=O)N(c2ccccc2C)C3=O)cc1`: the Tm shift relative to glycine control is -0.29% (inactive).

For `Cc1ccc(-c2c3c(=O)n(C)c(=O)n(C)c3cn2-c2ccccc2O)cc1`, the Tm shift relative to glycine control was 22.9% (active).

`C=C(C)COc1ccc(-c2nc(N)ncc2-c2ccccc2OC)c(O)c1`: the Tm shift relative to glycine control was -3.37% (inactive).

Regarding `CC(=NNC(=S)N1CCCCCC1)c1ccccn1`, the Tm shift relative to glycine control was 1.26% (inactive).

As to `CNC(=O)c1sc(Nc2ccc(OCc3ccccc3)cc2)nc1C`, the Tm shift relative to glycine control is 33.7% (active).

Take `COc1cc(OC)cc(C(=O)N[C@H](C(=O)NNC(=O)c2ccc(Br)cc2)C(C)C)c1`: the Tm shift relative to glycine control was 13.6% (active).

Consider `CSc1ccc(Cl)c(C(=O)OCC(=O)N2CC(C)OC(C)C2)c1` (stereo not drawn), for which the Tm shift relative to glycine control is 1.12% (inactive).

Take `CN(C(=O)Cn1nnc(-c2ccc(F)cc2)n1)C1CCS(=O)(=O)C1` (stereo not drawn): the Tm shift relative to glycine control is 0.08% (inactive).

Regarding `Nc1cc2c(cc1Br)-c1ccc(F)cc1C2=O`, the Tm shift relative to glycine control was -2.14% (inactive).

Turning to `CC1CCCCC1NC(=O)C1CCCN1S(=O)(=O)c1cccc2nsnc12` (stereo not drawn), the Tm shift relative to glycine control was -1.29% (inactive).

With `O=C(Cc1cccc2ccccc12)NNC(=O)Nc1ccc(Cl)cc1`, the Tm shift relative to glycine control is 29.1% (active).

For `O=C(NNC(=O)c1ccc(-n2cncn2)c([N+](=O)[O-])c1)c1ccccc1`, the Tm shift relative to glycine control is 3.86% (inactive).

On to `CCOc1ccccc1N1CCN(C(=O)COc2ccc3c(C)cc(=O)oc3c2)CC1`, for which the Tm shift relative to glycine control is -4.48% (inactive).

With `O=C(N/N=C/c1ccc(OCC2COCCO2)cc1)c1ccc(Br)cc1` (stereo not drawn), the Tm shift relative to glycine control was 8.82% (inactive).

Regarding `Cc1ccccc1NC(=O)c1ccc(COc2ccc3c(C)cc(=O)oc3c2)cc1`, the Tm shift relative to glycine control was 12% (active).

Turning to `Cc1ccc(-c2nn(-c3ccccc3)cc2/C=C/C(=O)Nc2cccc(S(N)(=O)=O)c2)cc1`, the Tm shift relative to glycine control was 28.9% (active).

Turning to `O=C(NC(=O)c1cc(OCC(F)(F)F)ccc1OCC(F)(F)F)Nc1ccccc1`, the Tm shift relative to glycine control was -0.36% (inactive).

Take `O=C(Nc1cccc(Cl)c1)c1cncn1-c1ccc(F)cc1`: the Tm shift relative to glycine control was -0.7% (inactive).

For the molecule `O=C(CSCc1ccc([N+](=O)[O-])cc1)NCCSCc1ccccc1`, the Tm shift relative to glycine control is 1.53% (inactive).

Consider `CCN(C(=O)COC(=O)CCOc1cccc(C)c1)c1c(N)n(Cc2ccccc2)c(=O)[nH]c1=O`, for which the Tm shift relative to glycine control was 0.18% (inactive).

As to `CC(C)CNC(=O)COC(=O)c1ccccc1OCC(=O)Nc1ccc(Br)cc1`, the Tm shift relative to glycine control is 0.17% (inactive).

`O=C(O)CSc1c2c(nc3cc(C(=O)Nc4cccc(C(F)(F)F)c4)ccc13)CCCC2`: the Tm shift relative to glycine control is -1.44% (inactive).

In the case of `CCOC(=O)C1CCN(C(=O)Nc2ccc(Cl)cc2)CC1`, the Tm shift relative to glycine control was 3.57% (inactive).

For the molecule `O=C(O)c1cccc(NC(=O)c2cc(-c3cccc(Cl)c3)nc3ccccc23)c1`, the Tm shift relative to glycine control was -12.1% (inactive).

For `CCOC(=O)N1CCN(CC(=O)c2ccc3c(c2)CCN3)CC1`, the Tm shift relative to glycine control was -1.56% (inactive).

Take `COc1ccc(C2=Nn3c(nnc3-c3ccccc3OC)SC2)cc1OC1CCCC1`: the Tm shift relative to glycine control was -1.54% (inactive).

With `COc1ccc2[nH]cc(CCN3C(=O)c4ccc(C(=O)O)cc4C3=O)c2c1`, the Tm shift relative to glycine control was -2.98% (inactive).

For the molecule `CC1CN(C(=O)COC(=O)c2cccc(NS(=O)(=O)c3ccccc3)c2)CC(C)O1` (stereo not drawn), the Tm shift relative to glycine control is 2.04% (inactive).

Consider `CCOc1c(Cl)cc(/C=N/O)cc1OC`, for which the Tm shift relative to glycine control is 10.8% (active).

On to `C/C(Cc1ccccc1)=N\NC(=O)CNC(=O)c1ccccc1Cl`, for which the Tm shift relative to glycine control is 0% (inactive).

In the case of `Cc1cc(C)cc(NC(=O)CSc2ccccc2)c1`, the Tm shift relative to glycine control is 0.84% (inactive).

Consider `CN1CCN(c2ccccc2NC(=O)COc2ccc(C3CCCCC3)cc2)CC1`, for which the Tm shift relative to glycine control was 2.39% (inactive).

On to `CSc1nsc(SCC(=O)Nc2cc(C(=O)O)ccc2C)n1`, for which the Tm shift relative to glycine control was 1.25% (inactive).

As for `COc1cc(/C=C(\C#N)c2nc3ccccc3[nH]2)ccc1O`, the Tm shift relative to glycine control is 28.5% (active).

`O=C(NCCCN1CCOCC1)c1cc2c(s1)CCC2`: the Tm shift relative to glycine control is 1.5% (inactive).

As to `CCOc1ccc(NC(=O)CN(C)C(=O)CSc2ccccc2)cc1OCC`, the Tm shift relative to glycine control was -0.35% (inactive).

With `Cc1ccc(Oc2cnn(-c3ccccc3)c(=O)c2Br)cc1`, the Tm shift relative to glycine control was -1.23% (inactive).

As for `Cc1cc(C(=O)N/N=C/c2cc([N+](=O)[O-])cc(C)c2O)n[nH]1`, the Tm shift relative to glycine control was -7.09% (inactive).

For `COc1cc(NS(=O)(=O)c2ccc(NC(=S)NC(=O)c3ccc(Br)cc3)cc2)ncn1`, the Tm shift relative to glycine control is -6.1% (inactive).

`CCc1ccc(Oc2coc3cc(O)ccc3c2=O)cc1`: the Tm shift relative to glycine control was -1.09% (inactive).

For the molecule `CCn1c(SCC(=O)c2ccc3ccccc3c2)nnc1-c1cccs1`, the Tm shift relative to glycine control was -0.65% (inactive).

Regarding `Oc1ccc(-c2cccc(-c3ccc(O)cc3)c2)cc1`, the Tm shift relative to glycine control was 31.9% (active).

For `Cc1ccc2nc(Nc3ccccc3)cc(C)c2c1`, the Tm shift relative to glycine control was 30.3% (active).

On to `O=C(COc1ccc(S(=O)(=O)Nc2cccc(C(F)(F)F)c2)cc1)N1CCOCC1`, for which the Tm shift relative to glycine control is -0.84% (inactive).

For `Cc1ccc(Nc2nc(-c3ccc(O)cc3O)cs2)nc1`, the Tm shift relative to glycine control was 27.4% (active).

`Cc1ccc(-c2nnc(SCC(=O)N/N=C/c3cccs3)n2-c2ccc(C)cc2)cc1`: the Tm shift relative to glycine control was -6.78% (inactive).

Consider `CCCN(C(=O)CSc1nnc(N)s1)c1c(N)n(Cc2ccccc2)c(=O)[nH]c1=O`, for which the Tm shift relative to glycine control was 5.76% (inactive).

Take `COc1ccc(OC)c(Nc2nc(-c3ccc(O)c(O)c3)cs2)c1`: the Tm shift relative to glycine control is 19% (active).

Regarding `Cc1nc(SCc2ccc(F)cc2)c([N+](=O)[O-])[nH]1`, the Tm shift relative to glycine control was 13.7% (active).

On to `CCOC(=O)c1c(C)oc2cc(Sc3ccccc3)c(O)c(O)c12`, for which the Tm shift relative to glycine control is 1.87% (inactive).

For the molecule `Cc1nn(C)cc1N1C(=O)c2cccc3c(N)ccc(c23)C1=O`, the Tm shift relative to glycine control was -0.63% (inactive).

With `O=C(NCC(O)c1ccc([N+](=O)[O-])cc1)C1CCCCC1` (stereo not drawn), the Tm shift relative to glycine control was -0.64% (inactive).

For `O=C(C(=O)N1CCc2ccccc2C1)c1c[nH]c2ccccc12`, the Tm shift relative to glycine control is 1.51% (inactive).

Take `O=C1NN(c2ccccc2)C(=O)/C1=C/c1ccc(-c2cccc(C(=O)O)c2)o1`: the Tm shift relative to glycine control was -14.4% (inactive).

As to `CCOC(=O)C1CCN(C(=O)COC(=O)C2CCN(S(=O)(=O)c3ccc4c(c3)OCCO4)CC2)CC1`, the Tm shift relative to glycine control was -0.43% (inactive).

Turning to `O=C(NN=CC=Cc1ccccc1)C(O)C(O)C(=O)NN=CC=Cc1ccccc1` (stereo not drawn), the Tm shift relative to glycine control is 3.13% (inactive).

As to `Cc1[nH]n(C)c(=O)c1N=Nc1ccc(S(C)(=O)=O)cc1`, the Tm shift relative to glycine control was 1.71% (inactive).

For `COc1ccc2nc(C)cc(Nc3cccc(C(=O)O)c3)c2c1`, the Tm shift relative to glycine control was -1.4% (inactive).

Turning to `CCOc1ccc(NC(=O)CSc2nncn2C)cc1`, the Tm shift relative to glycine control was -0.09% (inactive).

In the case of `COc1ccc(S(=O)(=O)Nc2ccccc2C(=O)N2CCCC2)cc1C`, the Tm shift relative to glycine control was 2.36% (inactive).

In the case of `CNS(=O)(=O)c1ccc(NC(=O)Nc2ccc3c(c2)OCO3)cc1`, the Tm shift relative to glycine control was 11.2% (active).

On to `Cc1cc(C)cc(OCC(=O)OCC(=O)NC2CCCC2)c1`, for which the Tm shift relative to glycine control is 1.75% (inactive).

Consider `Cc1cc(C)c(C(=O)CSc2nc(C)cc(=O)[nH]2)c(C)c1`, for which the Tm shift relative to glycine control was -3.2% (inactive).

As to `COc1ccc(NC(=O)c2cc(-c3ccc(C)o3)nc3ccccc23)cc1`, the Tm shift relative to glycine control is 3.74% (inactive).

`Cc1cc(=O)oc2cc(OCC3CC(c4ccccc4Cl)=NO3)ccc12` (stereo not drawn): the Tm shift relative to glycine control is 11.5% (active).

On to `CC12CCC(C(=O)N3CCN(c4ncccn4)CC3)(c3nc4ccccc4nc31)C2(C)C` (stereo not drawn), for which the Tm shift relative to glycine control is -1.28% (inactive).

Consider `Cc1nc(COc2cc3oc(=O)cc(C)c3cc2Cl)cs1`, for which the Tm shift relative to glycine control was -0.26% (inactive).

Turning to `O=C(NC(Cc1c[nH]c2ccccc12)C(=O)N/N=C/c1ccc(Br)cc1)c1cccs1` (stereo not drawn), the Tm shift relative to glycine control was 19.7% (active).

In the case of `Fc1ccc(OCc2nn3c(Cn4nnc5ccccc54)nnc3s2)cc1`, the Tm shift relative to glycine control is 2.39% (inactive).

With `O=[N+]([O-])c1ccc(COc2ccccc2CN2CCOCC2)cc1`, the Tm shift relative to glycine control was -1.9% (inactive).

Regarding `CCOc1ccc(NC(=O)c2ccc(NC(=O)COC(=O)c3ccc(NC(=O)CC#N)cc3)cc2)cc1`, the Tm shift relative to glycine control was 9.12% (inactive).
